TROY NFkB inh – inhibitors of TROY-driven NF-kB signaling, primary screen, Q293 LMP1-TROYcd cells, NF-kB luciferase, uHTS; actives 0.98% (n = 360,000); inhibition, % at 10 µM; Q293 LMP1-TROYcd NF-kB luciferase reporter, 4 h;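 active = compounds whose plate-normalised and pattern-corrected inhibition of the luciferase reporter signal at the single screening dose is 50% or more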
LGR2 inh – inhibitors of bursicon-induced LGR2 CRE-luciferase signal, primary screen, cell-based, HEK293, CRE-luciferase reporter, bursicon stimulation | Drosophila bursicon receptor LGR2 (rickets) | bursicon-stimulated, 4 h | inhibition, % at 9.99 µM | actives 0.35% (n = 380,000) | AID 720647, 2013;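 active = drop in luminescence signal, shown as inhibition above about 50% in the replicate tests, limit read from the data, passing the limit was not always enough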;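 also: agonist challenge used bursicon conditioned medium at about half maximal strength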
TWEAK Fn14 block – inhibitors of TWEAK-Fn14 signaling, primary screen, luciferase reporter cells, uHTS; TWEAK-stimulated Fn14 reporter cells, luciferase luminescence, 8 h; inhibition, % at 10 µM; actives 2% (n = 360,000); in the data active = inhibition above about 50%
HSF-1 act – HSF-1 activators, primary screen, NIH3T3-HGL cells, MG132 stress, luminescence, single point. NIH3T3-HGL HSF-1 luciferase reporter, 8 h; 100% = twice DMSO control signal. activation, % at 9 µM. actives 1.7% (n = 300,000);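 active = mean replicate activation of at least 50% with a set share of replicates each reaching 50%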;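 also: 0% = median of the neutral control wells and 100% = twice that signal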
LMP1 NFkB inh – EBV LMP1-driven NF-kappaB luciferase reporter inhibitors, primary screen, cell-based, luminescence, single point; AID 504558, 2011; inhibition, % at 12.5 µM; LMP1-induced NF-kappaB luciferase reporter cells; actives 0.69% (n = 350,000); in the data active = inhibition above about 41%;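 also: 0% = neutral control wells and 100% = reference inhibitor control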
HSF1 inh – HSF1 inhibitors in luciferase reporter cells, primary screen, cell-based, NIH3T3, luminescence; actives 0.77% (n = 300,000); NIH3T3-HGL HSE-luciferase, MG132-induced, luminescence 8 h; hits give low values; activity change, negative = inhibition, % at 7.5 µM (by protocol);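 active = more than half of replicate wells show activity change below -50%, luminescence cut by over half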;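 also: luciferase reports HSF-1 transcriptional activity via heat shock element; 0% = median of DMSO wells and -100% = zero luminescence signal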
Starred values were filed as active, the others as inactive; . = not tested or not shown. In the library only some 3.6% were active in any assay of this set; here they are far more common.

SMILES	TROY NFkB inh	LGR2 inh	TWEAK Fn14 block	HSF-1 act	LMP1 NFkB inh	HSF1 inh
CCOc1ccc(NC(=S)NC(=O)c2ccco2)cc1	-19	-63	-49	52*	-26	26
COc1ccc(-c2nc(-c3ccncc3)no2)cc1	4	-44	36	54*	-7	27
Cc1cccc(/C(N)=N/OC(=O)C23CC4CC(CC(C4)C2)C3)c1	60*	.	35	-53	-43	-42
Cc1ccc(-c2cc3nc(-c4ccccc4)cc(N)n3n2)cc1	12	.	-15	62*	-24	32
Cn1cnc(CCNC(=O)C[C@H]2CC[C@@H]3[C@H](COC[C@H](O)CN3C(=O)Nc3ccc(F)cc3)O2)c1	.	-20	.	.	.	.
CCc1ccc(OCc2ccc(C(=O)O)o2)cc1	-23	-121	54*	-15	-27	-8
O=C(Nc1cccc(Cl)c1)Nc1nccs1	-50	.	17	18	-12	16
C[C@H]1CN([C@@H](C)CO)C(=O)Cc2cc(NS(=O)(=O)c3cn(C)cn3)ccc2O[C@H]1CN(C)S(=O)(=O)c1ccc(F)cc1	.	4	.	.	.	.
Cc1cccc(NC(=O)/C(C#N)=C/c2ccc(Cl)cc2)n1	-34	-6	-7	-6	2	-3
C[C@@H]1CN([C@H](C)CO)S(=O)(=O)c2ccc(-c3cccc(C#N)c3)cc2O[C@@H]1CN(C)Cc1cccc(F)c1	.	14	.	.	.	.
COc1ccccc1C(=O)NNC(=O)c1cccc(O)c1	-11	39	39	-8	8	3
CCC(=O)Nc1cccc(NC(=S)NC(=O)c2ccc(Cl)cc2)c1	-22	-54	-4	64*	-6	17
O=C(O)Cc1ccc(NC(=O)c2ccc(NC(=O)c3ccco3)cc2)cc1	8	.	0	1	5	-1
CCC(=O)N1CC2(CCN(Cc3ccc(Cl)cc3)CC2)c2c([nH]c3cc(OC)ccc23)[C@H]1CO	.	4	.	.	.	.
COc1ccccc1CN1CCCC(C(=O)N(C)Cc2ccccc2)C1 (stereo unspecified)	-37	.	15	-1	21	-5
O=C(Nc1ccc(F)cc1)c1ccc(=O)[nH]n1	1	-5	-1	-74	3	-71*
COc1ccccc1NC(=O)N1C[C@H]2[C@@H](c3ccccc31)[C@H](CO)N2C(C)=O	.	-7	.	.	.	.
O=S(=O)(N[C@H]1CC[C@@H](CCn2cc(-c3ccccn3)nn2)O[C@H]1CO)c1cccc(Cl)c1	.	-10	.	.	.	.
Cc1[nH]n(-c2ccccc2)c(=O)c1/C=N/Nc1nncc(-c2ccccc2)n1	10	13	-2	-5	69*	-14
O=C(O)/C=C/c1ccc([N+](=O)[O-])o1	1	5	3	-3	-4	8
O=C(Nc1ccccc1)Nc1ccc2c(c1)[C@H]1C[C@@H](CC(=O)N3CCOCC3)O[C@@H](CO)[C@H]1O2	.	-8	.	.	.	.
CCn1cc(S(=O)(=O)NCc2ccc3c(c2)OCO3)cn1	14	7	6	0	-5	-3
CO[C@H]1CN(C)C(=O)c2cc(NC(=O)c3ccc(F)cc3)ccc2OC[C@H](C)N(C(=O)CN(C)C)C[C@@H]1C	.	-13	.	.	.	.
C[C@H]1CN([C@@H](C)CO)C(=O)c2cc(-c3cncnc3)cnc2O[C@@H]1CN(C)C(=O)Nc1ccc2c(c1)OCO2	.	-1	.	.	.	.
Cn1c(=O)c(C#N)c(-c2ccc(F)cc2)c2cc(C(=O)c3cc(Cl)cc(Cl)c3O)cnc21	67*	9	57*	-3	4	-3
CC(=O)c1ccc(Oc2ccc(C(C)=O)cc2)cc1	-26	.	-17	56*	-24	9
